Screening data: PubChem, several laboratories
Calb FLC = C. albicans growth modulation with fluconazole. AID 1979. C. albicans CaCi-2 (fluconazole-resistant clinical isolate) + fluconazole, Alamar Blue growth, 48 h. growth inhibition, % (test concentration not listed). 300,000 tested, 0.57% active;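 active = growth inhibition above about 58% in most replicates, limit read from the data, passing the limit was not always enough; inconclusive = exactly half the replicates above a set limit; inactive = most replicates below a set limit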;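 note: all wells also contain fluconazole at 8 µg/ml as a sub-toxic cotreatment; 0% = median of DMSO wells and 100% = median of geldanamycin control wells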
Mdm2-MdmX inh = disrupts the human Mdm2-MdmX interaction. O15151+Q00987. SaOS-2 split-luciferase Mdm2/MdmX complementation, luminescence. inhibition, % at 8 µM. 330,000 tested, 3% active;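 active = inhibition of at least 50% at 8 µM in the primary screen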
Target sequence (O15151 whole entry, looked up): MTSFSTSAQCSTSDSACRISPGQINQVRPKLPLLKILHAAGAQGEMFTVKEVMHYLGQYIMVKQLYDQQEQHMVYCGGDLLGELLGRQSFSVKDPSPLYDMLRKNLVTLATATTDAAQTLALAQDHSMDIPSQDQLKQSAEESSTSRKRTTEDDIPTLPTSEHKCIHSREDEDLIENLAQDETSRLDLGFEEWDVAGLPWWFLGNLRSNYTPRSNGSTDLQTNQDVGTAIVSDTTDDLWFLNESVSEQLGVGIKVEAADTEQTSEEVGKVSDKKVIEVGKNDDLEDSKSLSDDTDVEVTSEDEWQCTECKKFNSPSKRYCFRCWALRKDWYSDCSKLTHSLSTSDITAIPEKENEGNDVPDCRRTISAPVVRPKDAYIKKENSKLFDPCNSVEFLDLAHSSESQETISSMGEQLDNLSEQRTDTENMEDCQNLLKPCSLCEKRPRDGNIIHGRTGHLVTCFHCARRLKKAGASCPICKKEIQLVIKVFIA
Target sequence (Q00987 whole entry, looked up): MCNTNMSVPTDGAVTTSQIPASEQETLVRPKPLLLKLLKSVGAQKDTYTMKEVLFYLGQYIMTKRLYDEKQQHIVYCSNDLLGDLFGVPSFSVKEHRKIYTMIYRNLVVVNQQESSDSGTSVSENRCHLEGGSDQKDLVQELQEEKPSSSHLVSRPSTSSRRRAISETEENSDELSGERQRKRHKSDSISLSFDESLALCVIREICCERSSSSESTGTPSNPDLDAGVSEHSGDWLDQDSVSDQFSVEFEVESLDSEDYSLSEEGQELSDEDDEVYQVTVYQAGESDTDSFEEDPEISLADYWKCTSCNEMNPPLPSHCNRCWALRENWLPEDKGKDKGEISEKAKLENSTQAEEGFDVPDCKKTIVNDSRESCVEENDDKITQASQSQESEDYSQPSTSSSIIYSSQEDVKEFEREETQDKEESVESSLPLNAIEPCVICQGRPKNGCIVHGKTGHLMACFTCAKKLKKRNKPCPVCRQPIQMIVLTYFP
MPTP block = permeability transition pore inhibition. isolated mouse mitochondria, Ca2+ swelling absorbance, 30 min. inhibition, % at 10 µM. 360,000 tested, 1.4% active;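 active = inhibition of 50% or more, scaled per plate between neutral and stimulator controls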;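 note: 0% = DMSO wells given calcium and 100% = 1 mM EGTA wells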
CSC inhib = blocks cancer stem cells. cancer stem cell-like cells viability, luminescence. inhibition, % at 7.5 µM. 300,000 tested, 1.1% active. AID 2717; in the data active = inhibition above about 75%; inconclusive = no clear call, values can overlap the other calls; tested in HMLE shEcad cells
Beta cell apopt = beta cell apoptosis inhibition. protection from apoptosis, % (concentration not given with the values). 300,000 tested, 0.8% active. AID 435005. INS-1E cytokine-induced death, ATP luminescence, 48 h; percent of positive-control rescue, neutral wells zero;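 active = Every replicate reaches about 75%, or at least half do and their mean reaches it too, limit read from the data; inconclusive = At least half of replicates reach the limit but their mean does not; inactive = Under half of replicates reach the limit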;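 note: 0% = cytokine-treated negative control wells and 100% = positive control rescue; higher means more ATP so stronger rescue from cytokine killing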
SKKanGAS inh = inhibitors of SKKanGAS S. pyogenes growth in kanamycin (SK-promoter or general growth effect); BacTiter-Glo, 6 h; inhibition, % at 7.5 µM; 300,000 tested, 1.3% active;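 active = mean replicate score, as percent of positive control median, at least 50; inconclusive = mean below 50 but one replicate at or above 50; inactive = mean and every replicate below 50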;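 note: strain carries kanamycin resistance gene driven by streptokinase promoter and grows in 40 µg/ml kanamycin; loss of luminescence reflects streptokinase promoter inhibition or plain growth inhibition; 0% = median of DMSO wells and 100% = positive control at its reference dose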
Mdm2 MdmX conf = human Mdm2/MdmX binding inhibition, confirmed | 10,000 tested, 55% active | luminescent assay | inhibition, % at 8 µM | shares compounds with Mdm2-MdmX inh; in the data active = inhibition above about 40%
Full FLuc ctr = counter-screen for Mdm2/MdmX inhibitors: full-length luciferase; shares compounds with Mdm2-MdmX inh; SaOS-2 full-length luciferase counterscreen, luminescence; inhibition, % at 8 µM; 6,200 tested, 77% active;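 active = mean inhibition at 8 µM reaching about 37%, which flags the compound as non-specific, limit read from the data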;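 note: p53-null SaOS-2 cells with luciferase driven by a doxycycline-inducible promoter; compound on cells about two nights before reading with doxycycline added after day one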
Active calls of the source: *; u = inconclusive; x = no result given. Only some compounds are listed: those with a hit (about 5.4% of all), similar ones and a draw of the others.

SMILES	Calb FLC	Mdm2-MdmX inh	MPTP block	CSC inhib	Beta cell apopt	SKKanGAS inh	Mdm2 MdmX conf	Full FLuc ctr
COc1ccc(C2CC(c3cccs3)=NN2C(=O)CSC2=NCCS2)cc1 (configuration not stated)	10	54*	0	19	-2	u	14	x
Cc1nnc2c(NCCc3ccccc3)nc3ccccc3n12	-13	57*	1	-7	-3	0	15	x
COc1ccc(C2=Nn3c(nnc3-c3ccco3)SC2)cc1OC	-1	55*	0	0	9	4	16	x
Cc1c(NC(=O)OCc2ccccc2)c(=O)n(-c2ccccc2)n1C	-5	24	-1	2	-11	-8	x	x
CCN(CC)c1ccc(/C=N/NC(=O)c2ccc3nc[nH]c3c2)c(O)c1	109*	73*	2	106*	116*	6	83*	53*
Cc1ccc(S(=O)(=O)Nc2nc(CN3CCOCC3)nc3sc(C(=O)O)c(C)c23)cc1	x	x	0	x	x	x	x	x
CC(C)(C)Cc1c(-c2ccccc2)nc2ccc(Br)cn12	x	x	-1	x	x	x	x	x
Cc1ccc(-c2nn(-c3ccccc3)cc2/C=C(\C#N)C(=O)NCc2ccccc2)cc1	17	75*	3	8	-2	2	44*	85*
COc1ccc(C2=NN(C(=O)c3ccco3)C(c3cc4ccccc4nc3Cl)C2)cc1 (configuration not stated)	7	82*	x	-17	4	12	8	x
Cc1cc(C(=O)CSc2nnc(N)s2)c(C)n1Cc1cccs1	-7	2	14	30	1	-4	x	x
Cc1onc(-c2c(Cl)cccc2Cl)c1C(=O)N/N=C(\N)COc1ccc(Cl)cc1	93*	72*	7	101*	91*	11	82*	40*
CCOc1ccc(N(CC(=O)Nc2ccccc2OCC)S(=O)(=O)c2c(C)noc2C)cc1	10	65*	2	46	41	3	62*	90*
CCOc1ccc2nc(SCC(=O)c3ccc(O)cc3O)sc2c1	4	6	3	12	-15	1	x	x
COC(=O)N=Nc1c(O)[nH]c2ccc(Br)cc12	1	-11	3	8	-6	7	x	x
CCCC(=O)Nc1ccc(-c2csc(N/N=C\c3ccncc3)n2)cc1	-7	65*	1	13	4	7	7	x
O=C(NNC(=O)c1cccnc1SCc1cccc([N+](=O)[O-])c1)c1ccc(F)cc1	13	14	2	-11	u	-4	x	x
CCOc1ccc(N(CC(=O)Nc2ccc(C)cc2)S(=O)(=O)c2c(C)noc2C)cc1	-7	34	1	7	x	3	x	x
CCOc1nc(Nc2ccc(OC)cc2)nc(N2CCOCC2)n1	6	35	-1	-2	-7	3	x	x
CNc1nc2c(-c3ccc(Cl)cc3)nnn2c2ccccc12	-7	61*	3	15	17	-8	42*	69*
CC(C)COc1ccc(C(=O)Nc2ccc(NC(=O)c3ccco3)c(Cl)c2)cc1	-1	60*	-6	x	10	4	10	x
O=C(CCCN1C(=O)/C(=C/c2ccccc2OC(F)F)SC1=S)Nc1cccnc1	x	85*	0	-13	-4	x	59*	22
CCOc1nc(Nc2ccc([N+](=O)[O-])cc2)nc(NC(C)(C)C)n1	-2	-18	1	15	43	-7	x	x
CCN1C(=O)Nc2cccc3cccc1c23	2	84*	1	4	-10	-7	62*	57*
O=C(O)C(=O)Nc1ccc(NC(=O)C(c2ccccc2)c2ccccc2)cc1	-5	-12	-1	-7	-6	0	x	x
CCOC1=NN(c2ncc(C(F)(F)F)cc2Cl)C(=O)/C1=C/N(C)C	22	70*	0	-5	-7	0	-7	x
COc1ccc2[nH]c(=O)c(CN(Cc3cccs3)S(=O)(=O)c3c(C)ccc4nsnc34)cc2c1	u	64*	6	47	x	-9	68*	73*
